Only some compounds are listed: those with a hit (about 4.7% of all), similar ones and a draw of the others.
PfHsp90 set2: growth inhibition of PfHsp90-expressing yeast, primary screen, antimalarial PfHsp90 inhibitor project, S. cerevisiae, BacTiter-Glo luminescence, single point, set 2; BacTiter-Glo ATP, 48 h; yeast lacking PDR1 and PDR3 efflux regulators; inhibition, % at 9.4 µM; 310,000 compounds, 0.32% hits;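 active means every replicate shows inhibition above about 80%, whatever the replicate mean, limit read from the data; inconclusive means mean inhibition reaches the set limit but some replicate falls short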;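 further: 0% = DMSO neutral controls and 100% = 20 µM radicicol positive controls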
EBI2 block: EBI2 receptor antagonists, beta-arrestin recruitment, primary screen, cell-based, luminescence, 7a,25-OHC stimulation, uHTS; G-protein coupled receptor 183 (Homo sapiens), P32249; 7a,25-OHC stimulated; inhibition, % at 5 µM; 360,000 compounds, 0.81% hits; in the data active means inhibition above about 38%;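 further: enzyme fragment complementation signal reports receptor beta-arrestin coupling in cells; 0% = agonist plus DMSO wells and 100% = wells without agonist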
Target sequence (P32249 whole entry, looked up, the tested form may be a part): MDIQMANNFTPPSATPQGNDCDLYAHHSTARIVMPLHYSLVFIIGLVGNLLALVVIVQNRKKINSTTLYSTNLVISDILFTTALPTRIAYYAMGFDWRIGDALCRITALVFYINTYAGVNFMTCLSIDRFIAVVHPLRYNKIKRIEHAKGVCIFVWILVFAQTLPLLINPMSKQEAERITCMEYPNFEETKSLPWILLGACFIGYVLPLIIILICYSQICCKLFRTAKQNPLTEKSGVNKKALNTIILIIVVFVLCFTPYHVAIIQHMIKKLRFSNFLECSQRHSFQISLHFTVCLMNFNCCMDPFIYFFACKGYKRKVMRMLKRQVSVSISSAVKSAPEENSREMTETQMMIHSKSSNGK
SKKanGAS inh: S. pyogenes SKKanGAS growth inhibitors in kanamycin, primary screen, streptokinase expression inhibitor project, SKKanGAS strain, BacTiter-Glo luminescence | 6 h | inhibition, % at 7.5 µM | 300,000 compounds, 1.3% hits | AID 1662, 2009;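 active means mean replicate score, as percent of positive control median, at least 50; inconclusive means mean below 50 but one replicate at or above 50; inactive means mean and every replicate below 50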;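 further: strain carries kanamycin resistance gene driven by streptokinase promoter and grows in 40 µg/ml kanamycin; loss of luminescence reflects streptokinase promoter inhibition or plain growth inhibition; 0% = median of DMSO wells and 100% = positive control at its reference dose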
tim23-1 inh: growth inhibitors of tim23-1 mutant yeast, primary screen, luminescence, uHTS; 330,000 compounds, 1.3% hits; S. cerevisiae tim23-1 growth, BacTiter-Glo luminescence, 24 h; inhibition, % at 20 µM; AID 463212, 2010;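 active means growth inhibition of the mutant yeast at or above 50%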;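 further: temperature-sensitive mutant grown at 25 °C; plate controls were DMSO-treated mutant yeast for no effect and medium wells lacking yeast for full effect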
tim10-1 inh: growth inhibitors of tim10-1 mutant yeast, primary screen, luminescence, uHTS; inhibition, % at 20 µM; 330,000 compounds, 2.2% hits; AID 463190, 2010; S. cerevisiae tim10-1 ts strain growth, BacTiter-Glo, 24 h;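 active means inhibition of at least 40%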;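 further: mutant grown at 25 °C; 0% = DMSO wells with yeast and 100% = wells holding no yeast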
TIM10 inh: growth inhibitors of isogenic TIM10 control yeast, primary screen, counter-screen for tim10-1 yeast inhibitor project, luminescence, uHTS; S. cerevisiae TIM10 strain growth, BacTiter-Glo luminescence, 24 h; inhibition, % at 10 µM; 330,000 compounds, 1.4% hits;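 active means inhibition of 40% or more at the single tested concentration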;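 further: wild-type TIM10 isogenic control strain grown at permissive 25 °C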
tim10-1 confirm: growth inhibitors of tim10-1 mutant yeast, confirmation, single concentration, luminescence, S. cerevisiae; shares compounds with tim10-1 inh; S. cerevisiae tim10-1 ts strain growth, BacTiter-Glo, 24 h; inhibition, % at 20 µM; 7,400 compounds, 56% hits; AID 463213, 2010;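 active means inhibition of yeast growth at or above a set limit in either of two repeat tests at 20 µM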;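 further: tim10-1 mutant grown at permissive 25 °C to find synthetic lethal compounds; 0% = DMSO yeast wells and 100% = medium wells without yeast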
tim10 confirm: growth inhibitors of wild-type TIM10 yeast, confirmation, counter-screen for tim10-1 synthetic lethality project, single concentration, luminescence, S. cerevisiae; shares compounds with TIM10 inh; S. cerevisiae tim10 strain growth, BacTiter-Glo luminescence, 24 h; inhibition, % at 10 µM; 4,600 compounds, 63% hits; AID 463215, 2010;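 active means inhibition of yeast growth at or above a set limit in either of two replicates at 10 µM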;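 further: this counterscreen used the strain with wild-type TIM10; 0% = yeast with DMSO and 100% = medium wells lacking yeast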
tim23-1 conf: tim23-1 mutant yeast growth inhibitors, confirmation, luminescence, single concentration; inhibition, % at 20 µM; shares compounds with tim23-1 inh; S. cerevisiae tim23-1 growth, BacTiter-Glo luminescence, 24 h; 4,400 compounds, 83% hits;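 active means inhibition above about 39% in either of two replicate wells at 20 µM, limit read from the data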;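 further: temperature-sensitive tim23-1 mutant grown at 25 °C; 0% = DMSO wells with yeast and 100% = medium wells without yeast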
The depositor's hits bear a star; ? = inconclusive; / = not tested or not shown; ! = not confirmed by another sample.

SMILES	PfHsp90 set2	EBI2 block	SKKanGAS inh	tim23-1 inh	tim10-1 inh	TIM10 inh	tim10-1 confirm	tim23-1 conf	others
O=C1c2cc(O)cc(O)c2C(=O)c2c1cc(O)c([C@@H](CO)CCO)c2O	27.5	-7.3	17.2	3.5	10.3	3.1	/	/
Cn1c(O)c(C2=c3ccccc3=NC2=O)[nH]c1=S	-10.7	-8.0	-23.8	-3.7	8.9	2.2	/	/
CCNc1ccccc(C(=O)/C=C/c2ccc3c(c2)OCO3)c1=O	7.8	-4.4	14.6	21.4	35.4	16.1	/	/
O=C(Nc1ccc(OCC(=O)N2CCC(Cc3ccccc3)CC2)cc1)c1ccco1	16.0	-5.9	8.1	71.7*	59.2*	68.0*	60.0*	78.5*	tim10 confirm=42.8*
CN(C)CCCN(C(=O)CCc1ccccc1)c1nc2ccc(F)cc2s1	15.5	1.4	-9.0	4.2	28.4	16.6	/	/
N#Cc1c([N+](=O)[O-])cc([N+](=O)[O-])cc1S(=O)(=O)Cc1ccccc1	-6.1	5.6	/	67.1*	62.4*	53.9*	61.2*	87.1*	tim10 confirm=64.3*
CCCCCCCCCCCCCCCCn1cc[n+](C)c1	129.1*	-7.2	113.6*	55.5*	93.4*	66.8*!	52.7*	63.0*	tim10 confirm=58.2*
CCCC(=O)NC(=S)NNC(=O)c1ccc([N+](=O)[O-])cc1	9.7	4.0	-8.4	12.0	18.6	8.6	/	/
CCOC(=O)c1c(NC(=O)CC2Nc3cc(C)c(C)cc3NC2=O)sc(C)c1C (configuration not stated)	7.3	-7.2	0.3	2.6	-11.6	-10.0	/	/
COc1ccc(-c2cc(-c3cc(C)ccc3O)[nH]n2)cc1	-5.2	26.6	?	68.9*	51.9*	50.9*	45.1*	-26.1	tim10 confirm=45.0*
CC1CCN(C(=O)c2ccc3c(c2)NC(=O)/C(=C/c2ccccc2)S3)CC1	-17.2	7.0	76.4*	50.4*	42.3*	-7.2	0.6	47.5*
O=C(/C=C/c1ccc(OC(F)F)cc1)Nc1cccc(S(=O)(=O)N2CCOCC2)c1	5.1	20.0	3.6	21.3	1.7	17.2	/	/
CCc1[nH]nc2c1C(c1ccc(Br)s1)C(C#N)=C(N)O2 (configuration not stated)	12.8	-12.8	/	82.2*	85.5*	74.7*	82.9*	79.9*	tim10 confirm=-21.9
CCOC(OCC)c1cn(Cc2ccc3c(c2)C(=O)c2ccccc2C3=O)nn1	/	/	-7.6	61.3*	43.9*	36.7	16.4	78.2*
c1ccc(-c2nc(NC3CCCC3)c3ccccc3n2)cc1	14.6	-31.2	-5.8	53.2*	45.8*	41.3*	35.8*	67.5*	tim10 confirm=17.1
COc1ccc(/C=C2\CC/C(=C\c3ccc(OC)c(OC)c3)C2=O)cc1OC	-2.6	13.4	5.6	30.8	19.2	28.8	/	/
Cc1ccc(-c2cc(-c3ccc(F)cc3)nc(N)c2C#N)o1	-3.9	8.3	9.3	15.2	11.5	6.4	/	/
C=CCOc1ccc(C[C@H](N)C(=O)NC[C@H]2O[C@@H](n3ccc(N)nc3=O)[C@H](O)[C@@H]2O)cc1	/	1.5	/	/	/	/	/	/
CNc1nc(N)c([N+](=O)[O-])c(Nc2cccc(Cl)c2)n1	/	10.3	-1.4	59.3*	55.4*	61.5*	48.6*	63.6*	tim10 confirm=66.0*
CCCCc1ccc(/C=C2\C(=O)c3ccccc3C(O)=C2C(=O)OCC)cc1	/	/	109.0*	50.1*	64.1*	47.4*	55.1*	58.8*	tim10 confirm=47.3*
CCOC(=O)N/N=C/c1c(C)nn(-c2cccc(C(F)(F)F)c2)c1Cl	-68.4	-13.2	-0.4	58.0*	47.4*	23.7	35.5*	60.2*
Oc1c(Br)cc(Br)cc1/C=N/c1nc2c(s1)CCCC2	74.3	-1.0	50.6*	76.0*	52.7*	41.5*	27.8	91.1*	tim10 confirm=30.3
COc1ccc(-c2sc3ccccc3c2-c2ccc(O)cc2)cc1	?	2.7	/	35.4	-11.1	34.7	/	/
O=C(NC1CCCC1)C(c1cccnc1)N(Cc1ccc(F)cc1)C(=O)c1csnn1 (configuration not stated)	14.2	0.8	-1.3	-0.9	-18.5	13.2	/	/
COc1ccc(NC(=O)CSc2nc3nc(C)cc(C)n3n2)cc1	-5.8	-8.7	0.7	7.1	1.3	-14.3	/	/
SMILES	PfHsp90 set2	EBI2 block	SKKanGAS inh	tim23-1 inh	tim10-1 inh	TIM10 inh	tim10-1 confirm	tim23-1 conf	others
CCCCCCCCCCC[N+](C)(C)CC/C=C1/c2ccccc2Sc2ccc(Cl)cc21	106.8*	-2.7	89.9*	89.5*	98.0*	81.7*	97.2*	93.6*	tim10 confirm=82.5*
CCOC(=O)C1CCN(S(=O)(=O)c2ccc(NC(=O)c3ccco3)cc2)CC1	3.1	-1.4	3.6	65.0*	69.4*	65.8*	62.1*	68.8*	tim10 confirm=55.0*
COc1cccc(C2=Nc3cccc4cccc(c34)N2)c1	-10.0	3.7	11.5	46.9	19.3	37.3	/	/
CCCCNC(=S)N(CCN(C)C)Cc1cc2cc3c(cc2[nH]c1=O)OCCO3	16.0	-1.1	-1.6	10.6	9.7	3.6	/	/
NNC(=O)COc1ccc(-c2nccc(-c3ccc(F)cc3)n2)cc1	13.6	5.1	3.5	54.5*	49.2*	13.3	29.6	40.7*
Cc1cccc(C(=O)O/N=C(\N)c2cccc([N+](=O)[O-])c2)c1	5.4	7.0	-0.1	52.8*	73.9*	57.9*	80.4*	50.5*	tim10 confirm=48.6*
CSC1=NCCN1C(=O)Cc1ccc(-c2ccccc2)cc1	-133.9	-6.2	2.1	73.1*	61.3*	59.1*	68.5*	35.4	tim10 confirm=67.2*
COc1ccc(N2CCN(C(=O)CSc3nnc(C4CC4)n3C3CC3)CC2)cc1	/	3.5	/	/	/	/	/	/
O=C(NCC1CCCO1)c1c(O)nc2sccn2c1=O (configuration not stated)	/	-0.1	/	35.5	3.2	-8.4	/	/
O=S(=O)(N/N=C/c1cccnc1)c1ccc(Cl)c(Cl)c1	23.1	14.3	-0.6	5.7	11.2	11.1	/	/
CCCCOC(=O)/C(=C/C=C/c1ccccc1)NC(=O)c1ccccc1	-38.9	4.0	-3.3	29.6	38.5	32.1	/	/
COc1ccc(C(=O)On2c(-c3ccc(Br)cc3)nc3ccccc3c2=O)cc1	2.1	-15.3	19.4	61.0*	57.1*	74.1*	51.9*	79.0*	tim10 confirm=74.0*

Compound activity deposited in PubChem by several laboratories.
